Reference: PubChem BioAssay (Tox21)
Values joined by “and” are separate entries in the source; they are usually repeats but may differ in a detail not shown here. Identical values can stand only once. Records with an inconclusive call do not appear. The source holds several records for some structures; these can differ, active in one and inactive in another. Active and inactive are the calls of the source. Unless noted, calls come from the whole dose curve; as a rule, active = well fitted curve in the direction sought with a large enough effect in the repeat runs; inconclusive = weak or mixed curves; inactive = no such curve, though single readings can be large; an effect the other way counts as inactive or inconclusive.

Assays:
[1] = qHTS assay to identify small molecule agonists of the RXR signaling pathway - cell viability counter screen (AID 1159529); note: nearly all actives have a fitted effect of over 50% in size; note: potency is the fitted concentration of half-maximal effect
How it was run: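 Same-well viability check after the LiveBLAzer FRET read: CellTiter-Glo added, luminescence measured after 30 min at room temperature. Reporter HEK 293T cells had been treated with compounds for 16 hr following a 5 hr preincubation.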

[2] = qHTS assay to identify small molecule antagonists of the retinoid acid receptor (RAR) signaling pathway - cell viability counter screen (AID 1159551); note: nearly all actives have a fitted effect of over 35% in size; note: potency is the fitted concentration of half-maximal effect
How it was run: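 Following overnight attachment, C3RL4 reporter cells received DMSO-dissolved compounds and then retinol (1 uM final). Six hours later at 37 C, ATP content was measured by CellTiter-Glo luminescence.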

[3] = qHTS assay to identify small molecule antagonists of the retinoic acid receptor (RAR) signaling pathway (AID 1159552; note: nearly all actives have a fitted effect of over 50% in size; note: potency is the fitted concentration of half-maximal effect)
How it was run: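 Readout: luciferase luminescence, 30 min post-reagent at RT. Setup: C3RL4 RARE reporter cells, compounds plus retinol 1 uM final, 6 hr incubation at 37 C and 5% CO2.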

[4] = qHTS assay to identify small molecule agonists of the retinoic acid receptor (RAR) signaling pathway (AID 1159553); settings: C3RL4 RARE luciferase reporter, agonist, 6 h; activation: at 73.3 µM (top of the series) unless noted; note: potency is the fitted concentration of half-maximal effect
How it was run: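 Cell line C3RL4, RARE luciferase reporter. Treatment: compounds in DMSO, 6 hr, 37 C, 5% CO2, after overnight plating. Detection: luminescence, 30 min RT after reagent.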

[5] = qHTS assay to identify small molecule antagonists of the estrogen related receptor (ERR) signaling pathway from Tox21 library - cell viability counter screen (AID 1224834); note: nearly all actives have a fitted effect of over 30% in size; note: potency is the fitted concentration of half-maximal effect
How it was run: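 Viability readout (CellTiter-Fluor fluorescence, 30 min at 37 C) multiplexed with the ERR assay; cells treated 17.5 h at 37 C with compounds delivered in DMSO.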

[6] = target: Luciferin 4-monooxygenase (Photinus pyralis) (UniProt P08659); experiment: qHTS assay to identify small molecule inhibitors of firefly luciferase (AID 1224835); note: nearly all actives have a fitted effect of over 25% in size; note: potency is the fitted concentration of half-maximal effect
Luciferin 4-monooxygenase (Photinus pyralis), sequence (P08659 whole entry, looked up): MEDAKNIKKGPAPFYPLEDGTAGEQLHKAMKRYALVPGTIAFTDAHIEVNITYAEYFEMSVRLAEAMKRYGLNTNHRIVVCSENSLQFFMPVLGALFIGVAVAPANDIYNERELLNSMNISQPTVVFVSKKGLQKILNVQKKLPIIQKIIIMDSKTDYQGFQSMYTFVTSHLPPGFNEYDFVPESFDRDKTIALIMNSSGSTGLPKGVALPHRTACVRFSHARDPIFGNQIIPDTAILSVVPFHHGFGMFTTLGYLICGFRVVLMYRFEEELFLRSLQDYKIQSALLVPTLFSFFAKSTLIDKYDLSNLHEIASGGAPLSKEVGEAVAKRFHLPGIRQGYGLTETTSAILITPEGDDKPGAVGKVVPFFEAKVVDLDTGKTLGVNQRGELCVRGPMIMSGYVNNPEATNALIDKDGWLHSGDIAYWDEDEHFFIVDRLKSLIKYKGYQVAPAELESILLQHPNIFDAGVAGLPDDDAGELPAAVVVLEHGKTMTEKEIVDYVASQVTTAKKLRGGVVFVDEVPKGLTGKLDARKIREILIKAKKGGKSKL
How it was run: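 Quantitative HTS format; KM concentrations of both substrates. Purified P. pyralis FLuc activity quantified from luminescence images.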

[7] = qHTS assay to identify small molecule agonists of the constitutive androstane receptor (CAR) signaling pathway - cell viability counter screen (AID 1224836); note: nearly all actives have a fitted effect of over 45% in size; note: potency is the fitted concentration of half-maximal effect
How it was run: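 Compound titrations (15 concentrations) went onto HepG2-CYP2B6-hCAR cells 4 h after seeding, alongside PK11195 at a final 0.75 uM; a 23 h, 37 C/5% CO2 incubation preceded CellTiter-Fluor viability measurement.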

[8] = qHTS assay to identify small molecule antagonists of the constitutive androstane receptor (CAR) signaling pathway - cell viability counter screen (AID 1224837); note: nearly all actives have a fitted effect of over 45% in size; note: potency is the fitted concentration of half-maximal effect
How it was run: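 Fluorescence from CellTiter-Fluor served as the viability signal. Human hepatoma HepG2 cells stably bearing hCAR and CYP2B6-2.2kb received compound plus CITCO (50 nM final) for 23 hr.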

[9] = target: Nuclear receptor subfamily 1 group I member 3 (Homo sapiens) (UniProt Q14994); experiment: qHTS assay to identify small molecule antagonists of the constitutive androstane receptor (CAR) signaling pathway (AID 1224838);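 note: HepG2 cells stably expressing hCAR with CYP2B6 luciferase reporter stimulated by CITCO; nearly all actives have a fitted effect of over 40% in size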; note: potency is the fitted concentration of half-maximal effect
Nuclear receptor subfamily 1 group I member 3 (Homo sapiens), sequence (Q14994 whole entry, looked up): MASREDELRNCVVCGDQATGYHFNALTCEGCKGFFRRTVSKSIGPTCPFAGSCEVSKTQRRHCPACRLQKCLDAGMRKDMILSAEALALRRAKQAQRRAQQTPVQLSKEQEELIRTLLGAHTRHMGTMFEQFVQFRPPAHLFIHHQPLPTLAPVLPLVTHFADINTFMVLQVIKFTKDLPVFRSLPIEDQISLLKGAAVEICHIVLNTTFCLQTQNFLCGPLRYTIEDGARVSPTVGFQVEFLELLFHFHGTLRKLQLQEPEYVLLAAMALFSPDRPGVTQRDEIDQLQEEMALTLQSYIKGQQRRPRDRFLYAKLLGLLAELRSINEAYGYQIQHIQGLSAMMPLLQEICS
How it was run: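 Quantitative HTS in double-stable HepG2-CYP2B6-hCAR cells. After 4 h plating, cells get compound (15 concentrations) and CITCO at 50 nM final, incubate 24 h at 37 C, then ONE-Glo luminescence is read.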

[10] = target: Nuclear receptor subfamily 1 group I member 3 (Homo sapiens) (UniProt Q14994); experiment: qHTS assay to identify small molecule agonists of the constitutive androstane receptor (CAR) signaling pathway (AID 1224839); note: nearly all actives have a fitted effect of over 15% in size; note: potency is the fitted concentration of half-maximal effect;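 for activation: HepG2 cells stably carrying human CAR and a CYP2B6 luciferase reporter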
How it was run: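 In this screen, CAR-driven CYP2B6 promoter activity is measured by luminescence in HepG2-CYP2B6-hCAR cells after 24 h with test compounds and 0.75 uM PK11195 (final concentration).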

[11] = qHTS assay to identify small molecule antagonists of the estrogen related receptor signaling pathway with the pleiotropic PPARgamma coactivator (PGC) from Tox21 10K library (AID 1224841; call rule not given here; note: actives are mostly falling curves and most rising ones were filed inactive; nearly all actives have a fitted effect of over 50% in size; note: potency is the fitted concentration of half-maximal effect)
How it was run: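 Compound exposure ran 18 hours at 37 C in PGC/ERR cells (2,000/well) that had first rested 6 hours in a 37 C/5% CO2 incubator. Luciferase activity was then detected with One-Glo after a 30-minute room-temperature step.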

[12] = qHTS assay to identify small molecule agonists of the estrogen related receptor signaling pathway with the pleiotropic PPARgamma coactivator (PGC) from Tox21 10K library (AID 1224842); note: nearly all actives have a fitted effect of over 15% in size
How it was run: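 PGC/ERR reporter cells (NTP line) were seeded 2,000 per well, rested 6 h at 37 C/5% CO2, then pin-dosed with compounds in DMSO for 18 h at 37 C; luciferase read by One-Glo luminescence after 30 min at room temperature.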

[13] = qHTS assay to identify small molecule antagonists of the estrogen related receptor signaling pathway with the pleiotropic PPARgamma coactivator (PGC) from Tox21 10K library - cell viability counter screen (AID 1224840; active = well fitted cell-killing curve with a large enough effect in the repeat runs, not every such curve was filed as active; note: nearly all actives have a fitted effect of over 40% in size; note: potency is the fitted concentration of half-maximal effect)
How it was run: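 Compounds in DMSO, alongside positive and negative controls, were pinned onto PGC/ERR cells (2,000 per well). Exposure lasted 17.5 hours at 37 C, followed by a 30-minute CellTiter-Fluor incubation and fluorescence reading.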

[14] = target: Thyrotropin receptor (Homo sapiens) (UniProt P16473); experiment: qHTS assay to identify small molecule agonists of the thyroid stimulating hormone receptor (TSHR) signaling pathway (AID 1224843; calls by dose curve; note: nearly all actives have a fitted effect of over 45% in size; note: potency is the fitted concentration of half-maximal effect)
Thyrotropin receptor (Homo sapiens), sequence (P16473 whole entry, looked up): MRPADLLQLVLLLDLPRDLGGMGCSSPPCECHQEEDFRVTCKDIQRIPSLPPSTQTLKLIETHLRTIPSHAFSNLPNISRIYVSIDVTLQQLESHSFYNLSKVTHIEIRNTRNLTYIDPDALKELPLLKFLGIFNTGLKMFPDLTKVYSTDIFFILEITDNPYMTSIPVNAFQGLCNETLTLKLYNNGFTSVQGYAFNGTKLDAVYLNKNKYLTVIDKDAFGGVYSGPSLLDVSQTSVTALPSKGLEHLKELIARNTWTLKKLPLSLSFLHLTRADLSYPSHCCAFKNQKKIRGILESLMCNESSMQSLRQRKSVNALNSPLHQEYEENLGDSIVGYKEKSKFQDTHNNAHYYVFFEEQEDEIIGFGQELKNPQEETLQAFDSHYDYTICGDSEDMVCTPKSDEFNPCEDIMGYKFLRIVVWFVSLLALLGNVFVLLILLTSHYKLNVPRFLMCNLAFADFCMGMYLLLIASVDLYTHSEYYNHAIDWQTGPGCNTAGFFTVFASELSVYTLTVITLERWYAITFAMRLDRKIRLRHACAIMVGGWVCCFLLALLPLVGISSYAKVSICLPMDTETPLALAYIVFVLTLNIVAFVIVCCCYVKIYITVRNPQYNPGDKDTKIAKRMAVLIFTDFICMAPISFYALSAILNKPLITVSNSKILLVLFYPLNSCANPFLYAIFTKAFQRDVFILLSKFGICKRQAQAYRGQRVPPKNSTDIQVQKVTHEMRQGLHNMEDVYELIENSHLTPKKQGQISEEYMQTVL
How it was run: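 Cell line HEK293 with TSHR; density 800/well. Exposure 30 min RT. Readout HTRF cAMP (cAMP-d2/anti-cAMP-cryptate), 1 h RT before reading.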

[15] = qHTS assay to identify small molecule antagonists of the estrogen related receptor (ERR) signaling pathway - cell viability counter screen (AID 1224818);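 note: viability measured after 17.5 h of compound exposure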
How it was run: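 Here, ERR cells are plated at 2,000 cells per well, allowed 6 h to attach, and treated with compounds in DMSO for 17.5 h at 37 C. CellTiter-Fluor is then added and fluorescence read after 30 min.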

[16] = qHTS assay to identify small molecule antagonists of the estrogen related receptor signaling pathway with the pleiotropic PPARgamma coactivator (PGC) cell viability counter screen (AID 1224822;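 note: viability read after 17.5 h compound exposure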)
How it was run: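 qHTS format, DMSO compound stocks pin-transferred onto PGC/ERR cells 6 h after plating; 17.5 h exposure at 37 C, then CellTiter-Fluor fluorescence.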

[17] = qHTS assay to identify small molecule antagonists of the estrogen related receptor (ERR) signaling pathway (AID 1224819;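 note: luminescence from an ERR-driven luciferase reporter measured with One-Glo reagent; nearly all actives have a fitted effect of over 50% in size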)
How it was run: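 LOPAC library screened for antagonism as reduced One-Glo luminescence in ERR reporter cells (2,000/well). Compounds were added after 6 h pre-incubation and left 18 h at 37C; reading followed a 30 min room-temperature reagent step.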

[18] = qHTS assay to identify small molecule agonists of the estrogen related receptor (ERR) signaling pathway (AID 1224820)
How it was run: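 ERR reporter cell line (from NTP), 2,000 cells/well, incubated 6 h before compound addition, then 18 h at 37 C. Luminescence measured 30 min after One-Glo reagent at room temperature.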

[19] = system: estrogen-related receptor alpha (ERRalpha) with PGC-1alpha coactivator, human; experiment: qHTS assay to identify small molecule antagonists of the estrogen related receptor signaling pathway with the pleiotropic PPARgamma coactivator (PGC) (AID 1224821; calls by dose curve)
How it was run: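 PGC/ERR reporter cell line, plated 6 h before compound addition, then exposed 18 h at 37 °C. Luciferase activity read by luminescence 30 min after One-Glo addition; decrease indicates antagonism.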

[20] = qHTS assay to identify small molecule agonists of the estrogen related receptor signaling pathway with the pleiotropic PPARgamma coactivator (PGC) (AID 1224823)
How it was run: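 PGC/ERR reporter cells seeded 6 h, then exposed to compounds (23 nL in DMSO) for 18 h at 37 C. One-Glo luciferase luminescence read after 30 min at room temperature.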

Measured: Potency

COc1ccc(C=O)cc1OC
inactive: [1] | [2] | [3] | [4] | [5] | [6] | [7] | [8] | [9] | [10] | [11] | [12]

Cn1c(-c2ccccc2)cc(-c2ccccc2)[n+]1C
inactive: [1] | [2] | [3] | [4] | [5] | [6] | [7] | [8] | [9] | [10] | [13] | [12] | [14]
active: [11] 8.62 µM and 27.3 µM

ClC(Cl)(Cl)Br
inactive: [1] | [2] | [3] | [4] | [5] | [6] | [7] | [8] | [9] | [10] | [13] | [14]

C=CC(=O)OCC(CC)(COC(=O)C=C)COC(=O)C=C
inactive: [2] | [6] | [10] | [12]
active: [1] 15.9 µM and 21.9 µM | [3] 8.87 µM and 15.4 µM | [4] 2.23 µM | [5] 15.8 µM and 17.2 µM | [7] 35.3 µM and 30.6 µM | [8] 28 µM and 19.3 µM | [9] 28 µM and 21.7 µM | [13] 8.87 µM and 12.2 µM | [11] 17.7 µM and 21.7 µM | [14] 11.2 µM and 15.4 µM

Oc1ccc(Cl)cc1Cc1ccccc1
31 µM (active) and inactive: [10]
55.1 µM (active) and inactive: [2]
active: [1] 49 µM and 24.8 µM
inactive: [4] | [15] | [16] | [6] | [7] | [8] | [9] | [13] | [14]
27.6 µM (active) and inactive: [3]

Nc1ncn[nH]1
inactive: [1] | [2] | [3] | [4] | [5] | [6] | [8] | [9] | [10] | [13] | [14]

c1ccc2c(c1)Nc1ccccc1S2
active: [10] 30.6 µM
inactive: [1] | [2] | [3] | [4] | [15] | [17] | [18] | [19] | [16] | [20] | [8] | [9] | [13] | [11] | [12]

Clc1ccc(C(Cl)(Cl)Cl)cc1
inactive: [1] | [2] | [3] | [4] | [5] | [6] | [7] | [8] | [13] | [11] | [12] | [14]

CCCCC(C#N)(Cn1cncn1)c1ccc(Cl)cc1 (stereo not drawn)
inactive: [1] | [2] | [3] | [4] | [5] | [6] | [7] | [8] | [9] | [10] | [13] | [11] | [12]

O=NN(c1ccccc1)c1ccccc1
inactive: [1] | [2] | [3] | [4] | [5] | [6] | [7] | [8] | [13] | [14]

Clc1ccccc1-c1nnc(-c2ccccc2Cl)nn1
active: [4] 6.8 µM | [6] 1.4 µM and 708 nM | [10] 30.4 µM and 9.66 µM
inactive: [1] | [2] | [3] | [5] | [7] | [8] | [9] | [14]

CCCCOC(=O)COC(=O)c1ccccc1C(=O)OCCCC
active: [6] 12.6 µM and 35.6 µM
inactive: [1] | [2] | [3] | [4] | [5] | [7] | [8] | [9] | [10] | [13] | [11] | [12]

C=CC(Cl)CCl (stereo not drawn)
inactive: [1] | [2] | [3] | [4] | [5] | [6] | [7] | [8] | [9] | [10] | [13] | [14]

Oc1ccc(Cl)cc1Cl
inactive: [1] | [2] | [3] | [4] | [5] | [6] | [7] | [8] | [9] | [10] | [13] | [11] | [12]

CSc1nc(NC(C)C)nc(NC(C)C)n1
inactive: [1] | [2] | [3] | [4] | [5] | [6] | [7] | [8] | [9] | [13] | [11] | [12]

CCOP(=O)(OCC)OCC
inactive: [1] | [2] | [3] | [4] | [5] | [6] | [7] | [8] | [9] | [10] | [13] | [11] | [12] | [14]

CCC(=O)Nc1ccc(Cl)c(Cl)c1
inactive: [1] | [2] | [3] | [4] | [5] | [6] | [7] | [8] | [9] | [10] | [13]
